Several values for one entry are separate records, joined by “and”; a condition that tells them apart may be missing. Equal entries are not always repeated. The whole screen tested about 4,500 compounds, of which about 200 (4.4%) were called active.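 The calls were made as follows: active = cell survival measured by absorbance rises more than 2.5-fold over infected cells without compound; inactive = the rest.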 What follows is part of a selection rich in actives, with near analogues and random picks from the rest. Some structures have more than one record in an assay (separate samples or runs), and their calls can disagree.

This assay in a line: survival after telomere uncapping, modulators, primary screen, cell-based (AID 1259312).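 Also: virus expresses mutant telomerase RNA that uncaps telomeres and kills cells; compound added 2 days after infection so exposure lasts 3 days.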 The note with it: HCT116 + Ad-hTR-mut, MTT, 5 d; at 10 µM, stronger effect = higher value.
With `CCOC(=O)C1CCN(C(=O)C(=O)N2CCC(C(=O)OCC)CC2)CC1`, the fold change is -1.3 (inactive).
With `Cc1nccn1CCC1CCNCC1` the figure was 3.27 (active).
The value for `COc1ccc(C(O)c2nccn2C)cc1OC` (stereo not given) was -1.55 (inactive); that for `CCOC(=O)C1=C(C)NC2=C(C(=O)CCC2)C1c1ccc(CC)s1` (stereo not given) was -1.61 (inactive); that for `O=C(COc1cccc2ccccc12)N1CCc2ccccc21` was -1.51 (inactive).
With `O=S(=O)(Nc1ccncc1)c1ccc(Cl)cc1` the figure was -1.23 (inactive); with `NS(=O)(=O)c1ccc(N=Cc2cccs2)cc1`, 5.47 (active).
As to `O=C1/C(=C/c2ccc3c(c2)OCO3)CCc2ccccc21`, the fold change is -2.22 (inactive).
With `COCCCNS(=O)(=O)c1cc(Cl)ccc1Cl` the figure was -1.38 (inactive).
As for `O=S(=O)(c1ccccc1)N1CCN(Cc2ccc3c(c2)OCO3)CC1`, the fold change was -4.81 (inactive).
With `NC(=O)NC(CCCN=C(N)N)C(=O)O` (stereo not given) the figure was -1.65 (inactive); with `COC(=O)/C(C#N)=C/c1cc(C)sc1C`, 1.01 (inactive); with `NC(=O)c1no[n+]([O-])c1C(N)=O`, -1.25 (inactive).
On to `O=S(=O)(NCc1ccco1)c1ccc(Br)cc1`, for which the fold change was 2.26 (inactive).
With `CCOC(=O)CC[C@@H](C)[C@H]1CC[C@H]2[C@@H]3[C@H](O)C[C@@H]4C[C@H](O)CC[C@]4(C)[C@H]3C[C@H](O)[C@]12C` the figure was -1.19 (inactive).
Regarding `CCOC(=O)c1csc(N)n1`, the fold change was 2.59 (active).
Take `NCCNc1ccc([N+](=O)[O-])cc1[N+](=O)[O-]`: the fold change is 1.82 (inactive).
With `O=S(=O)(NCCn1cccc1)c1ccc2ccccc2c1` the figure was 1.09 (inactive); with `Cc1ccc(C2C(C#N)=C(N)OC3=C2C(=O)CC(C)(C)C3)s1` (stereo not given), -4.43 (inactive); with `S=c1[nH]nc(Cc2n[nH]c(=S)n2Cc2ccccc2)n1Cc1ccccc1`, 4.65 (active).
As to `Nn1c(-c2cccs2)nc2ccccc2c1=O`, the fold change is -1.03 (inactive).
`CS(=O)(=O)Nc1cccc(Cl)c1Cl`: the fold change was -1.31 (inactive).
With `O=c1[nH]c2ccccc2[nH]c1=O` the figure was 5 (active).
The value for `NC(CCCC(N)C(=O)O)C(=O)O` (stereo not given) was -1.27 (inactive); that for `O=S(=O)(Nc1ccc(Cl)cn1)c1ccc(Br)cc1` was -1.1 (inactive); that for `CCCCOC1CC[C@@]2(C)C(=CC[C@H]3[C@@H]4CC[C@H]([C@H](C)CCCC(C)C)[C@@]4(C)CC[C@@H]32)C1` (stereo not given in full) was -1.1 (inactive).
The value for `CCN(C(=O)c1sc(NC(=O)CCl)c(C#N)c1C)C1CCCCC1` was -1.18 (inactive).
As to `O=[N+]([O-])c1ccc(N2CCN(S(=O)(=O)c3ccc(Cl)cc3)CC2)cc1`, the fold change is -1.84 (inactive).
Consider `CC(=O)OC1CCC2(C)C(=CCC3C2CCC2(C)C3CC3OC32[C@H](C)OC(C)=O)C1` (stereo not given in full), for which the fold change was 4.11 (active).
Turning to `O=C(CCl)N1CCc2ccccc21`, the fold change was 3.82 (active).
Take `CC(C)CC(N)C(N)=O` (stereo not given): the fold change is -2.69 (inactive).
The value for `Clc1ccccc1/C=C/c1nnc(-c2ccccc2Cl)o1` was -1.03 (inactive); that for `CCOC(=O)c1c(C)nn2cc(-n3cc([N+](=O)[O-])cn3)cnc12` was 5.25 (active).
With `NCCCCn1ccnc1` the figure was 2.97 (active); with `C(=C/c1ccccc1)/CN1CCN(Cn2nnc3ccccc32)CC1`, -1.33 (inactive).
With `Cc1ccc2[nH]c3nc4ccccc4nc3c2c1`, the fold change is -1.34 (inactive).
With `CCCc1nnc(NC(=O)c2ccoc2C)s1` the figure was -1.3 (inactive); with `N#CCC(c1ccccc1)C(C#N)c1ccc(Br)cc1` (stereo not given), -1.3 (inactive).
The value for `CCOC(=O)c1c(NC(=O)C23CC4CC(CC(C4)C2)C3)sc2c1CCCCC2` was -1.2 (inactive); that for `CN1CCN(c2nc3ccccc3nc2N2CCN(C)CC2)CC1` was 2.65 (active).
For `CC(C)(C)Sc1c(Br)cccc1Br`, the fold change was -2.29 (inactive).
Regarding `C1CCN(c2nc3nonc3nc2N2CCCC2)C1`, the fold change was -1.59 (inactive).
Turning to `NC(=O)c1c(NC(=O)CN2CCOCC2)sc2c1CCCC2`, the fold change was -1.32 (inactive).
With `Cc1ccc(C2C3=C(CC(C)(C)CC3=O)OC3=C2C(=O)CC(C)(C)C3)s1` the figure was -5.64 (inactive); with `CC(C)(C)NC(=O)Nc1cccnc1Cl`, -1.98 (inactive).
For `Cc1cc2c(cc1C)-c1c(ssc1=Nc1ccc(S(N)(=O)=O)cc1)C(C)(C)N2`, the fold change is -1.69 (inactive).
With `O=S(=O)(c1ccc(Cl)cc1)N1CCCc2ccccc21` the figure was 1.97 (inactive).
Consider `COc1cc(OC)cc(-c2nc(N)n[nH]2)c1`, for which the fold change is 1.56 (inactive).
The value for `O=C1c2cccc(Cl)c2C(=O)c2cccc(Cl)c21` was -1.08 (inactive); that for `O=[N+]([O-])c1ccc(Cl)cc1N1CCN(CCO)CC1` was 2.17 (inactive); that for `CC12CC3CC(C)(C1)CC(CC(=O)NCC14CC5CC(CC(C5)C1)C4)(C3)C2` was 3.05 (active).
The value for `CCC1CCCCN1S(=O)(=O)c1ccc(Cl)cc1` (stereo not given) was -1.26 (inactive); that for `O=C1/C(=C/c2c(N3CCOCC3)nc3ccccn3c2=O)SC(=S)N1CC1CCCO1` (stereo not given) was -1.1 (inactive); that for `Oc1c(Br)cc(Br)cc1C=Nc1ccc(Br)cc1` was “inactive”.
For `O=[N+]([O-])c1ccc(Sc2nnnn2-c2ccccc2)c2cccnc12`, the fold change was -73.2 (inactive).
With `S=c1[nH]nc(Cc2ccccc2)n1Cc1ccccc1`, the fold change was 1.06 (inactive).
With `CN(CCCN1c2ccccc2CCc2ccccc21)c1nc(-c2ccc(F)cc2)cs1`, the fold change was -1.32 (inactive).
`O=C(O)Cn1c(O)c(/C=C2/C=c3ccccc3=NC2=O)sc1=S`: the fold change result was “inactive”.
The value for `CN1C(=O)C(=O)c2cc(Br)ccc21` was -1.19 (inactive); that for `Oc1c(Cl)cc(Cl)cc1C=Nc1ccc(Cl)cc1Cl` was “inactive”; that for `Nc1nonc1C(=O)O` was -1.12 (inactive).
The value for `O=S(=O)(Nc1ccc(Br)cc1)c1ccccc1` was 2.66 (active); that for `Cc1nn(-c2ccccc2)c(Cl)c1N=Nc1c(C)nn(-c2ccccc2)c1Cl` was -1.52 (inactive).
With `O=S(=O)(c1ccccc1)N1CCN(c2ccccc2)CC1` the figure was -1.03 (inactive); with `COc1ccc(C2Oc3ccccc3C3CC(c4ccccc4)=NN32)cc1` (stereo not given), -1.84 (inactive).
With `O=C1NC(=S)S/C1=C/c1ccc(-c2cccc(C(F)(F)F)c2)o1`, the fold change is 1.1 (inactive).
The value for `O=S(=O)(Nc1cccc2ccccc12)N1CCCCC1` was -1.29 (inactive); that for `O=S(=O)(Nc1cc(Cl)cc(Cl)c1)c1ccc(Cl)cc1` was 4.93 (active).
With `O=C1OC(C2OC(=O)c3ccccc32)c2ccccc21` (stereo not given) the figure was -2.64 (inactive).
With `CCCSc1nnc(-c2ccc(Cl)cc2Cl)o1` the figure was 2.03 (inactive); with `O=[N+]([O-])c1ccc(Nc2ccc(O)cc2)c([N+](=O)[O-])c1`, -1.07 (inactive).
On to `Clc1nc2ccccc2cc1C=Nc1ccc(Br)cc1`, for which the fold change was 3.97 (active).
The value for `Cc1ccc(-c2nc(Cn3c(-c4cscn4)nc4ccccc43)cs2)cc1` was -1.62 (inactive); that for `O=c1/c(=C\c2ccco2)sc2nnc(-c3ccccc3)n12` was -1.37 (inactive); that for `c1ccc(N/N=C2/C/C(=N\Nc3ccccc3)c3ccccc32)cc1` was -1.1 (inactive).
Consider `Cn1c(-c2ccccc2)c(NC(=O)c2ccccc2Cl)c(=O)n1C`, for which the fold change is -1.22 (inactive).
Take `O=C(O)Cn1cc([N+](=O)[O-])cn1`: the fold change was 2.02 (inactive).
Regarding `Clc1ccc(-c2nnc(SCc3nc(-c4ccccc4)no3)o2)cc1`, the fold change was -1.07 (inactive).
With `N#CC1=C(N)Oc2c(c3ccccc3oc2=O)C12C(=O)Nc1ccc(Br)cc12` (stereo not given) the figure was 2.59 (active); with `O=[N+]([O-])c1ccc(OC2OC(CO)C(O)C(O)C2O)cc1` (stereo not given), 1.11 (inactive); with `COc1ccc(C2C(C#N)=C(N)NC(C(C#N)C#N)=C2C#N)cc1OC` (stereo not given), -1.8 (inactive).
Turning to `OC[C@@H]1O[C@H](O[C@H]2O[C@H](CO[C@H]3O[C@H](CO)[C@H](O)[C@H](O)[C@H]3O)[C@@H](O)[C@H](O)[C@H]2O)[C@H](O)[C@H]1O`, the fold change was 2.81 (active).
As to `O=C1NC(=O)/C(=C/c2ccc(-c3ccc(Br)c(Cl)c3)o2)N1`, the fold change is -1.16 (inactive).
The value for `O=c1oc(-c2cccs2)nc2cc([N+](=O)[O-])ccc12` was 1.07 (inactive); that for `O=C(NCCN1CCOCC1)C(=O)NCCN1CCOCC1` was 1.02 (inactive); that for `O=[N+]([O-])c1ccc(N=Cc2cc(Br)cc([N+](=O)[O-])c2O)cc1` was “inactive”.
With `N#CC1=C(N)Oc2ccc(N)cc2C12C(=O)Nc1ccccc12` (stereo not given), the fold change was 2.67 (active).
As for `O=C1C2C3CC(C(Br)C3Br)C2C(=O)N1c1ccc(Br)cc1` (stereo not given), the fold change is 1.06 (inactive).
The value for `O=C(CCCOc1ccc(Cl)cc1Cl)Nn1cnnc1` was 2.83 (active).
On to `Nc1ccc(N2CCCC2)c(C(F)(F)F)c1`, for which the fold change is 1.69 (inactive).
Regarding `O=[N+]([O-])c1ccc2nc(CSc3nc4ccc(Br)cc4[nH]3)[nH]c2c1`, the fold change was 3.33 (active).
With `Nc1nc(-c2ccc(Cl)c(Cl)c2)cs1` the figure was 1.69 (inactive); with `CCOc1ccc(-n2c(C)cc(C(=S)N3CCOCC3)c2C)cc1`, -3.28 (inactive); with `O=[N+]([O-])c1ccc(Cl)c(S(=O)(=O)N2CCOCC2)c1`, 3.45 (active).
For the compound `CNCC1COCCO1` (stereo not given), the fold change is -2.02 (inactive).
As to `O=[N+]([O-])c1ccc2c(c1)oc1ccc(S(=O)(=O)N3CCCC3)cc12`, the fold change was 1.12 (inactive).
In the case of `COc1ccc(OC)c(/C=C/c2[nH]c(=O)[nH]c(=O)c2[N+](=O)[O-])c1`, the fold change was 1.29 (inactive).
`CCc1sc(/C=C(/C#N)C(=O)OC(C)C)cc1Br`: the fold change is -3.71 (inactive).
Turning to `O=C(O)CCCc1c[nH]c2ccccc12`, the fold change was 3.42 (active) and -1.18 (inactive).
The value for `CCCCNC(=O)C(=O)NCCCn1ccnc1` was -3.64 (inactive).

For the origin of these results see PubChem BioAssay AID1259312 (Keith Lab, Institute of Cancer Science, University of …, 2017).
